# According to PubChem BioAssay:
# Target: Epidermal growth factor receptor (Homo sapiens) (UniProt P00533)
# Assay: EGFR binders on small-molecule microarrays, primary screen, biochemical, small-molecule microarray, 635 nm fluorescence (AID 1104);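 further: score merges 667 nm emission intensity with spot signal to noise over triplicate slides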
# Conditions: EGFR binding, higher = more signal
# Epidermal growth factor receptor (Homo sapiens), sequence (P00533 whole entry, looked up): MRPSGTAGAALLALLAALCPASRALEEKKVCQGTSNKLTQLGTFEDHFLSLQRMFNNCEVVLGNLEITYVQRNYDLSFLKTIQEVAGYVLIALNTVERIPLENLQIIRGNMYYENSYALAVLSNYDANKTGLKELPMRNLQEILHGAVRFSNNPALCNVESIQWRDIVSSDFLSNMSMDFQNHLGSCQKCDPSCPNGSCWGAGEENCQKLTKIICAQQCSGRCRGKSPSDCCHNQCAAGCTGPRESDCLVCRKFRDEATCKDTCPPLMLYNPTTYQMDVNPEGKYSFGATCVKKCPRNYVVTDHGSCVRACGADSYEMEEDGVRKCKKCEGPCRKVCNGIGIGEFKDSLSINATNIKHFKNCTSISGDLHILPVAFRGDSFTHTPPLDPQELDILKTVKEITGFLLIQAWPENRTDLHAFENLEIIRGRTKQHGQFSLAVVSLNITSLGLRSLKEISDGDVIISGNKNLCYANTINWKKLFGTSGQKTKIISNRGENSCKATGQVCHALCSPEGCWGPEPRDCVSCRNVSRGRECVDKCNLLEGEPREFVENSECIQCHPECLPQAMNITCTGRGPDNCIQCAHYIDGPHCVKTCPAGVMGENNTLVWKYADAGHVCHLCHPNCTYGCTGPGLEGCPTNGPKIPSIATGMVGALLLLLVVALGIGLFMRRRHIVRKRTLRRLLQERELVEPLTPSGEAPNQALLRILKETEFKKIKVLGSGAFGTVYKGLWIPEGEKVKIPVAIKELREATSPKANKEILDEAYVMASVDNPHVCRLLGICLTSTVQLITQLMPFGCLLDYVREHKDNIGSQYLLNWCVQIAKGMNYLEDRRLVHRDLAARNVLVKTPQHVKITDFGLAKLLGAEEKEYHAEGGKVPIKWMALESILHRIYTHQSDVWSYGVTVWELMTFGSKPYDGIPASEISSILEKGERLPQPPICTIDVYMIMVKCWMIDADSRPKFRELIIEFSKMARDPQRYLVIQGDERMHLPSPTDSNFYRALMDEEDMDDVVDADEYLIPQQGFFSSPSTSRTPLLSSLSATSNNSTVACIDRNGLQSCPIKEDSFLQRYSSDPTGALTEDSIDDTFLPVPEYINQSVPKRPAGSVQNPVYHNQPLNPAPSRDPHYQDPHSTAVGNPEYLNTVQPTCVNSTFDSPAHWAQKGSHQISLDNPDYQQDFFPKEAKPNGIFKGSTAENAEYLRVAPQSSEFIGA
row,SMILES,composite z-score
1,CCOC(=O)C1=CCC(c2ccc(C)cc2)N(S(=O)(=O)c2ccc(C)cc2)C1 (stereo not given),-0.136
2,CN(C)CCCNC(=O)[C@@]1(c2ccc([N+](=O)[O-])cc2)CC(=O)N(C2CCCCC2)[C@@H]1c1ccc(CO)cc1,-0.364
3,CC(=O)N1Cc2ccccc2C[C@@]2(COC(c3ccc(OCCCO)cc3)=N2)C1=O,0.455
4,COCCOC(=O)N1C(=O)[C@@]2(c3cc(C#CC4=CCCCC4)ccc31)[C@H](C(=O)Nc1nc3ccccc3s1)[C@H]1C(=O)O[C@H](c3ccccc3)[C@H](c3ccccc3)N1[C@@H]2c1ccc(OCCO)cc1,0.36
5,C=CC[C@]1(C(=O)N2CCCCC2)N=C(c2ccc(OCCCO)cc2)O[C@H]1c1ccccc1,0.0792
6,O=C1NCC(=O)N2[C@@H]1C[C@@H](C(=O)O)[C@H]2c1cccc(OCCO)c1,1.96
7,O=C1O[C@H](c2ccccc2)[C@H](c2ccccc2)N2[C@H]1[C@@H](C(=O)O)[C@]1(C(=O)Nc3ccc(C#CCCO)cc31)[C@H]2c1ccc(O)cc1,-0.289
8,C=CCOC(=O)[C@H]1[C@@H]2C(=O)O[C@@H](c3ccccc3)[C@@H](c3ccccc3)N2[C@@H](c2ccc(OCCOC(=O)[C@@H]3C[C@@H]4C(=O)N[C@@H](CCCCN(C)C)C(=O)N4[C@@H]3c3ccc(O)cc3)cc2)[C@]12C(=O)Nc1ccc(I)cc12,0.537
9,CC(C)(C)OC(=O)CC[C@]12N=C(c3ccc(OCCCO)cc3)O[C@H]1c1ccccc1N(CCS(=O)(=O)c1ccccc1)C2=O,0.545
10,CN(C)C(=O)[C@@]1(Cc2ccccc2CN=[N+]=[N-])N=C(c2ccc(OCCCO)cc2)O[C@H]1c1ccccc1,-0.333
11,COc1cc2c(cc1OC)CN(C(=O)[C@H]1[C@@H]3C(=O)O[C@@H](c4ccccc4)[C@@H](c4ccccc4)N3[C@@H](c3ccc(O)cc3)[C@]13C(=O)Nc1ccc(C#CC4=CCCCC4)cc13)CC2,0.405
12,CN1C(=O)C2C=CC(C(O)c3cc(C(F)(F)F)cc(C(F)(F)F)c3)N(N3CCCCC3)C2C1=O (stereo not given),-0.448
13,COCC(=C=CC[C@H](O)c1ccccc1OCCO)C[C@H](O)c1cc(Cl)cc(Cl)c1O,-0.0335
14,CCCN1C(=O)[C@]2(CCS(=O)(=O)c3ccccc3)N=C(c3ccc(OCCCO)cc3)O[C@@H]2c2ccccc21,0.0338
15,COc1cc2c(cc1OC)CN(C(=O)[C@H]1[C@@H]3C(=O)O[C@@H](c4ccccc4)[C@@H](c4ccccc4)N3[C@@H](c3ccc(O)cc3)[C@]13C(=O)Nc1ccc(C#CCNC(N)=O)cc13)CC2,-0.0357
16,CN(C)CCCNC(=O)[C@@]1(C)c2ccccc2C(=O)N(Cc2cc(F)cc(C(F)(F)F)c2)[C@H]1c1ccc(CO)cc1,-1.63
17,O=C1C2C=CC(C(O)C3CCCCC3)N(Nc3ccc([N+](=O)[O-])cc3)C2C(=O)N1c1ccccc1 (stereo not given),-1.54
18,O=C1OCCC/C=C\[C@H]2OC34C=CCN(c5ccc6ccccc6c5)C(=O)[C@H]3N(CCCCCCO)C(=O)[C@@H]4C12 (stereo not given in full),0.102

row,SMILES,composite z-score
1,COCCOC(=O)N1C(=O)[C@@]2(c3cc(C#CCNC(N)=O)ccc31)[C@H](C(=O)NC[C@H](O)c1ccccc1)[C@H]1C(=O)O[C@H](c3ccccc3)[C@H](c3ccccc3)N1[C@@H]2c1ccccc1OCCO,0.366
2,CC(C)(C)OC(=O)CC[C@@]12N=C(c3ccc(OCCCO)cc3)O[C@@H]1c1ccccc1N(CCS(=O)(=O)c1ccccc1)C2=O,0.348
3,COC(=O)[C@@]1(Cc2ccc(F)cc2)[C@H]2c3cc(C(=O)N4CCCC4)n(Cc4cc(C)n(C)n4)c3C[C@H]2CN1C(=O)c1ccccc1,-0.144
4,COC(=O)c1c(CC[C@@H](CO)NC(=O)N2CCC[C@H]2Cn2cc(-c3ccccn3)nn2)oc(C(C)=O)c1C(=O)OC,0.0417
5,CCOC(=O)[C@H]1CC=C2CC1C(=O)N1CCC[C@@H]1[C@@H]2O[Si](C)(C)C(C)(C)C (stereo not given in full),-0.265
6,C=CCC(OC(C)=O)[C@@H]1[C@@H](N(Cc2ccc(-c3ccccc3)cc2)C(=O)Cc2ccc(F)cc2)c2cc(OCCCO)ccc2N1C(=O)c1ccc(-c2ccccc2)cc1 (stereo not given in full),-0.376
7,CCOC(=O)C[C@H]1[C@H](OC(=O)Cc2ccc3c(c2)OCO3)[C@@H](NC(=O)c2ccc(-c3ccccc3)cc2)c2cc(OCCCO)ccc2N1C(=O)c1ccc2ccccc2n1,0.468
8,COCCCNC(=O)[C@@]1(Cc2ccccc2)N=C(c2ccc(OCCCO)cc2)O[C@H]1c1ccccc1,-0.804
9,NC(=O)[C@@H]1[C@H]2C(=O)O[C@H](c3ccccc3)[C@H](c3ccccc3)N2[C@H](c2ccc(O)cc2)[C@@]12C(=O)Nc1ccc(C#CC3(O)CCCCCC3)cc12,-0.497
10,COc1cc2c(cc1O)C(C1CC1)N(Cc1cc3c(cc1Br)OCO3)CC2 (stereo not given),-1.12
11,CCCCCC1=C2CNC(CCC)(C(=O)OC)C=C2C(C)C1=O (stereo not given),-0.576
12,COc1ccc(C(O)C2C=CC3C(=O)NC(=O)C3N2Nc2ccccn2)c2ccccc12 (stereo not given),0.307
13,COC(=O)C(CC#Cc1ccc2c(c1)[C@]1(C(=O)N2)[C@H](C(=O)O)[C@H]2C(=O)O[C@H](c3ccccc3)[C@H](c3ccccc3)N2[C@@H]1c1ccc(O)cc1)C(=O)OC,-0.46
14,CC1(C)[C@@H]2CC(C(O)C3C=CC4C(=O)N(c5ccccc5)C(=O)C4N3Nc3ccccc3)=C[C@H]1C2 (stereo not given in full),-0.316
15,COc1ccc([Si](C)(C)[C@H]2[C@H](CCn3cc([C@H](O)c4ccccc4)nn3)O[C@@]3(C(=O)N(Cc4cccc(N5CCOC5=O)c4)c4ccccc43)[C@@H]2C)cc1,0.334
16,COc1cc2c(cc1O)C=[N+](Cc1cccc(OC(F)(F)F)c1)CC2,0.128
17,COC(=O)[C@@]1(Cc2ccc(OC)cc2)[C@H]2c3cc(C(=O)N(C)C)n(CCN4CNCC4=O)c3C[C@H]2CN1C(=O)c1ccccc1,0.259
